CRE-bla Fsk: Cell signaling CRE-BLA (Fsk stim). CHO CRE-bla reporter (cAMP response element driving beta-lactamase), forskolin EC10, beta-lactamase ratio. Potency, µM (series often up to 38.2 µM), for the others: at the highest dose activity change, negative = inhibition, most hits filed as activators. hit rate 2.5% among 71,000; active = well fitted activation curve with a large enough effect in the signal ratio, with a control signal flat, not every such curve was filed as active; inconclusive = small, poorly fitted or top-dose-only effect, or effect the other way, or a change in a side signal; the % refers to the signal ratio; note: % of control where 0% means no effect
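CHO CRE-bla cells, overnight plating in Opti-MEM with 0.5% dialyzed FBS; cpd titration + EC10 NKH 477, 3 h 37 °C; CCF4 2 h RT; ex 405/em 460 vs 530 ratio → %Activity, AC50.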
Imprint erasure: qHTS Assay for Compounds that Induce Erasure of Genomic Imprints | Potency, µM (highest dose often 60.7 µM), without a hit: at the highest dose activity change, positive = activation, actives largely listed as activators | mouse ES Peg3-LacZ reporter, beta-gal luminescence, 40 h | hit rate 0.02% among 110,000 | AID 1948, 2009
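Each well holds 300 Peg3LacZ-Neo (maternal) female ES cells incubated 40 h at 37C, 5% CO2. LacZ is measured by BetaGlo luminescence, with AC50 and maximum efficacy derived from dose-response curves.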
p53ts 32C tox: qHTS Screen for Compounds that Selectively Target Cancer Cells with p53 Mutations: Cytotoxicity of p53ts Cells at the Permissive Temperature. H1299-p53A138V at 32C, ATP luminescence viability, 24 h. Potency, µM (titrated, usually from 46.1 µM), without a hit: top-dose activity change, negative = cytotoxicity, actives largely listed as cytotoxic. hit rate 0.93% among 130,000;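 note: 0% = DMSO and -100% = full killing by reference compound; nearly all actives have a fitted effect of over 55% in size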
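Cells: H1299 p53ts (A138V), 600/well, pre-incubated 16–30 h at 37C. Cpd up to 46 uM, 24 h, 32C. Readout: ATPlite luminescence, 20 min RT. Normalization: DMSO vs tamoxifen 100 uM. AC50 by Hill equation.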
p53ts 39C kill: qHTS Screen for Compounds that Selectively Target Cancer Cells with p53 Mutations: Cytotoxicity of p53ts Cells at the Nonpermissive Temperature. H1299-p53A138V viability at 39C, ATP luminescence, 24 h. hit rate 1.5% among 130,000. Potency, µM (doses to about 46.1 µM), without a hit: at the highest dose activity change, negative = cell killing, hits mostly cytotoxic. AID 902, 2007; note: % is set by controls: 0 for no effect and ±100 for the full control effect; nearly all actives have a fitted effect of over 55% in size
IkB signaling: IkB Signaling. ABC-DLBCL IkBa-CBG/CBR dual luciferase ratio, 4 h; response scale: scaled: untreated 0%, proteasome inhibitor 100%. Potency, µM (series often up to 57.1 µM), inactives show at the top dose IkBa stabilization activation. hit rate 0.04% among 110,000. AID 445, 2006; active = well fitted curve in the direction sought with a large enough effect in the signal ratio, not every such curve was filed as active; inconclusive = small, poorly fitted or top-dose-only effect, or a change in a side signal; the % refers to the signal ratio;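 note: the direction sought is a rising ratio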
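Luminescence ratio of IκBα-fused green versus native red beetle luciferase in OCI-Ly3 cells, 4 h post-doxycycline with compound; red signal alone, scaled from basal (0%) to zero light (-100%), flagged nonspecific or cytotoxic effects.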
Numbers without * were called inactive; ? = inconclusive; / = no result given; ! = a repeat was not active; [ ] = remark or other dose. Shown are actives, neighbours in structure and some others; about 3% of the full set was active somewhere. Unless noted, calls come from the whole dose curve; as a rule, active = well fitted curve in the direction sought with a large enough effect; inconclusive = small, poorly fitted or top-dose-only effect, or another doubt; inactive = no such curve, though single readings can be large; an effect the other way counts as inactive or inconclusive. Potency is the fitted concentration of half-maximal effect.

SMILES | CRE-bla Fsk | Imprint erasure | p53ts 32C tox | p53ts 39C kill | IkB signaling
CSc1nc(NC(C)C)nc(N2CCOCC2)n1 | ? | 0% | 1% | 2% | -1%
COc1cc(CNCCSc2nnnn2C)ccc1OCc1ccccc1C | / | -16%[10.9 µM] | -11% | -7% | -2%
COc1ccc(-c2ccc(-c3nnn(CC(=O)N4CCOCC4)n3)cc2)cc1 | 6% | -7% | 2.5µM* | ? | 2%
Cc1ccc(Cn2c(CNC(=O)CCc3ccccc3)nc3cccnc32)cc1 | / | -7%[10.9 µM] | 9% | 5% | 1%
CCOC(=O)c1cn(-c2ccccc2)nc1-c1ccncc1 | 10µM* | -3% | 0% | -4% | 0%
Nc1c(C(=O)NCc2ccco2)sc2nc3c(cc12)C(=O)CCC3 | ? | -11% | 13% | 2% | 3%
Cc1cc(C2=NNC(=NC3CC3)SC2)c(C)n1-c1ccccc1 | / | / | / | 10µM* | /
O=C(Nc1ccc(F)cc1)c1csc2c1CCCCC2 | / | -7%[10.9 µM] | 16µM* | ? | 0%
CCCCCn1c(=O)[nH]c2cc(C(=O)N3CCN(c4cccc(OC)c4)CC3)ccc2c1=O | / | -11%[10.9 µM] | 0% | 26% | ?
COc1ccc(-c2c(C)c3ccc(O)c(CN4CCC(C)CC4)c3oc2=O)cc1OC | / | -7%[10.9 µM] | 7% | 0% | ?
Cc1c(C(=O)NCC2CCCO2)sc2nc(-c3ccc(F)cc3)cn12 (centres undefined) | 13µM* | -14% | -16% | 1% | 3%
CCc1ccccc1NC(=O)c1sc(-n2nc(C)c(Cc3ccc4c(c3)OCO4)c2C)nc1C | / | -12%[10.9 µM] | -5% | -18% | 2%
C=Cc1ccc(Cn2c(C(=O)O)c(CNCc3ccccc3)c3ccc(C)cc32)cc1 | / | 3%[10.9 µM] | ? | 16µM* | ?
COc1ccc(CCNC(=O)c2cc(-c3ccc(C)cc3)nc3n[nH]c(-c4ccc(F)cc4)c23)cc1OC | / | 8%[10.9 µM] | 9% | -17% | -1%
COc1ccccc1Nc1nn2c(=O)c3ccc(C(=O)NC(C)c4ccccc4)cc3nc2s1 (centres undefined) | / | -5%[10.9 µM] | 3% | 12% | -2%
C=CCC(CC=C)(CNC(=O)C(=O)Nc1cccc(C(F)(F)F)c1)c1ccccc1 | / | -13%[10.9 µM] | -3% | -12% | -2%
N#Cc1nc(COc2ccccc2)oc1N1CCCCC1 | 16% | -17% | -4% | -6% | -3%
Cc1ccc(C)c(OCc2nc3ccccc3n2C)c1 | / | -3%[10.9 µM] | 3% | -24% | -2%
COc1ccc(C(=O)CSc2nc3nc(C)cc(C)c3c(=O)[nH]2)cc1OC | 2.5µM* | 0% | 11% | 7% | 0%
C=CCn1c(SCn2nnc3ccccc3c2=O)nc2scc(-c3cccs3)c2c1=O | 2µM* | 11% | 1% | -3% | 1%
O=c1[nH]c(CSc2nnc(-c3ccco3)n2-c2ccccc2)nc2sc3c(c12)CCC3 | 10µM* | 12% | -3% | -8% | 0%
CN(C)c1ccc(-n2cc3c(=O)n(C)c(=O)n(C)c3c2)cc1 | ? | -31% | 14% | -5% | -1%
CCOc1ccc(N(C)C(CNS(=O)(=O)c2ccccc2)c2ccccc2)cc1 (centres undefined) | / | 3%[10.9 µM] | 10% | 0% | ?
CC(=O)N1CCCc2cc(S(=O)(=O)N3CCC(C(=O)Nc4c(C)cccc4C)CC3)ccc21 | / | -15%[10.9 µM] | 2% | -22% | -1%
COc1cc(/C=C(\C#N)C(N)=O)cc(CSc2nc3ccccc3s2)c1O | 25µM* | -13% | -27% | ? | 0%
SMILES | CRE-bla Fsk | Imprint erasure | p53ts 32C tox | p53ts 39C kill | IkB signaling
Cc1cc(C)c2c(N)c(C(=O)N3CCN(c4ncccn4)CC3)sc2n1 | 13µM* | -15% | -5% | -8% | 0%
COCCCn1c(=NC(=O)c2ccncc2)c(C#N)cc2c(=O)n3cccc(C)c3nc21 | / | / | 2% | 10% | /
O=C(O)c1cc(-c2ccc(C(F)(F)F)cc2)nc2n[nH]c(-c3ccccc3)c12 | / | -8%[10.9 µM] | ? | 10µM* | 0%
CCNc1ncc2nc(-c3cn(C)c4ccccc34)c(=O)n(CCC#N)c2n1 | 4µM* | ? | 4% | 4% | 1%[11.4 µM]
COc1ccc(OC)c(NC(=O)c2sc3nc4c(cc3c2N)CCCCCC4)c1 | / | -19%[10.9 µM] | ? | 13µM* | ?
CCOC(=O)c1cc(C#N)c(N)nc1C | 10µM* | 1% | -19% | -2% | 2%
COc1cc2c(cc1OC)CN(C(=O)C(C)(C)C)CC2 | ? | -2% | -1% | 1% | -1%
O=c1c2ccccc2nc(SCc2nnc(-c3ccccc3Br)o2)n1-c1ccccc1 | 2.5µM* | -5% | -1% | -6% | 1%
CCNc1ncc2nc(-c3cn(C)c4ccccc34)c(=O)n(C)c2n1 | ? | 9% | -3% | -4% | 0%[11.4 µM]
CCN1c2ccccc2-c2nc3ccccc3n2C1c1ccncc1 (centres undefined) | ? | -6% | -4% | -13% | ?
CCNc1ncc2nc(C)c(=O)n(CCc3ccccc3)c2n1 | 2µM* | -11% | 3% | -14% | -2%[11.4 µM]
O=C(NC1CCCC1)c1cnn2c(C(F)(F)F)cc(-c3ccco3)nc12 | ? | 2% | 12% | 2% | -1%
Cc1nn(C(C)(C)C)c(OC(=O)c2ccc3c(c2)OCO3)c1S(=O)(=O)c1ccccc1 | -2% | 12% | -19% | 16µM* | -2%
Clc1ccc(CSc2nc3ncccc3[nH]2)cc1 | / | -28%[10.9 µM] | 13µM* | 10µM* | -2%
CS(=O)(=O)N1CCN(C(=O)c2cc(-c3cccs3)nc3ccccc23)CC1 | 5% | 2% | -24% | -15% | 3%
COc1ccc(CNC(=O)C2CCN(c3nnc(C)c4c(C)n(-c5ccc(C)cc5)nc34)CC2)cc1 | / | -8%[10.9 µM] | ? | ? | ?
COCc1cc(C)nc2sc(C(=O)Nc3nccs3)c(N)c12 | ? | -9% | -7% | -14% | -2%
Cc1cccn2cc(-c3ccc(F)cc3)nc12 | 1% | -82% | ? | ? | 5%
OC1CCN(c2c3c(nc4cc(-c5cccc(F)c5)nn24)CCCC3)CC1 | 3.2µM* | -20% | -8% | ? | ?
COc1ccc(S(=O)(=O)Nc2cccc(-c3ccc(N4CCC(C)CC4)nn3)c2)cc1OC | / | -16%[10.9 µM] | 3.2µM* | 2.5µM* | ?
CC(=O)NCCNc1nc(-c2cccc(C#N)c2)nc2ccccc12 | 13µM* | -7% | 8% | -11% | -1%[11.4 µM]
C=C1C(=O)O[C@@H]2[C@@H]1CC/C(C)=C\CC[C@@]1(C)O[C@H]21 | ? | -38%[16.8 µM] | 6.3µM*! | 6.3µM*! | ?
CC(=O)Nc1ccc(NC(=O)c2nc(S(=O)(=O)Cc3ccc(F)cc3)ncc2Cl)cc1 | / | -37%[10.9 µM] | -18% | 10µM* | 0%
CCOC(=O)C1CCN(C(c2cc(OC)c(OC)c(OC)c2)c2sc3nc(C)nn3c2O)CC1 (centres undefined) | ? | -38% | 9% | 16% | ?
CN(Cc1ccco1)c1ncncc1-c1cccc(NS(C)(=O)=O)c1 | -4% | -4% | 16% | 7% | 2%[11.4 µM]
Cc1cccn2c(=O)c3cc(C#N)c(=NC(=O)c4ccncc4)n(CCCOC(C)C)c3nc12 | 13µM* | 2% | -8% | 12% | -1%
